Compound activity as filed in PubChem BioAssay.
PAX8 reporter – inhibitors of PAX8 transcriptional activity in RMG-I cells; RMG-I TPO-luciferase reporter, SteadyGlo, 24 h; inhibition, % at 12.6 µM; 1.2% of 360,000 active; AID 652154;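 active means mean replicate inhibition at least 60% with every replicate also reaching 60%; inconclusive means only one of the two criteria is met; inactive means mean below 60% and not all replicates reaching 60%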;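 further: luciferase light reporting Pax8 driven TPO promoter activity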
LGR2 inh – Drosophila LGR2 receptor signaling inhibition | AID 720647 | HEK293 LGR2, CRE-luciferase, bursicon-stimulated, 4 h | inhibition, % at 9.99 µM | 0.35% of 380,000 active;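 active means drop in luminescence signal, shown as inhibition above about 50% in the replicate tests, limit read from the data, passing the limit was not always enough; inconclusive means probably only some replicates passing the limit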;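 further: agonist challenge used bursicon conditioned medium at about half maximal strength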
EBV LMP1 NFkB – inhibitors of Epstein-Barr LMP1-induced NF-kappaB reporter; LMP1-induced NF-kappaB luciferase reporter cells, luminescence; 0.69% of 350,000 active; inhibition, % at 12.5 µM; AID 504558; in the data active means inhibition above about 41%; inconclusive means no clear call, values can overlap the other calls
TRPM1 prom inh – inhibitors of MITF-driven TRPM1 promoter in melanoma cells; SK-MEL-5 TRPM1 promoter luciferase, 24 h; inhibition, % at 12.5 µM; 0.83% of 330,000 active;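 active means mean inhibition across replicates of 60% or more, whatever share of single replicates reaches that level; inconclusive means some that reach 60%, reason not given; inactive means mean inhibition across replicates below 60%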
EWS-Fli inh – blocks EWS/Fli oncoprotein-driven transcription; A673 NR0B1-luciferase reporter, viability-normalised; inhibition, % at 12.6 µM; 0.67% of 350,000 active; AID 651661;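 active means mean inhibition of at least 50% after viability correction, with every replicate also passing that limit; inconclusive means mean reaches 50% but only one of two replicates passes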;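 further: firefly luciferase signal divided by Alamar Blue viability fluorescence both relative to DMSO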
PGC1a acetyl inh – modulators of PGC1a acetylation | U2OS PGC1a acetylation, AlphaScreen anti-acetyl-lysine; with virally co-expressed GCN5 acetyltransferase | inhibition, % at 15.6 µM | 0.17% of 350,000 active;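 active means every replicate shows inhibition of at least 40%; inconclusive means mean inhibition at least 40% but some replicate below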
Each line names hits and unclear results; the compound was inactive in the other large screens; ! = a repeat was not active. This is a sample that favours compounds with a hit; in the whole collection about 2.2% have one here.

COc1ccc(-c2cc(=O)c3ccc(O)cc3o2)cc1	none (no result: PAX8 reporter)
C[C@H](CO)N1C[C@H](C)[C@H](CN(C)C(=O)Nc2ccc3c(c2)OCO3)Oc2ccc(NC(=O)C3CCCCC3)cc2CC1=O	none (no result: PAX8 reporter, EBV LMP1 NFkB, TRPM1 prom inh, PGC1a acetyl inh)
COc1ccc(C2=NOC(COc3ccc4c(C)cc(=O)oc4c3)C2)c(OC)c1 (configuration not stated)	EWS-Fli inh 56.1 (no result: LGR2 inh, EBV LMP1 NFkB, TRPM1 prom inh)
CC(=O)Nc1nonc1NC(C)=O	none (no result: LGR2 inh, EWS-Fli inh)
CCOc1ccc(C(=O)NCC(=O)OCc2c(C)noc2C)cc1OCC	none
CCOC(=O)c1c(NC(=O)C2C3CCC(O3)C2C(=O)O)sc(C)c1-c1ccc(F)cc1 (configuration not stated)	EBV LMP1 NFkB 80 (no result: PAX8 reporter, LGR2 inh, EWS-Fli inh)
CO[C@@H]1CN(C)C(=O)c2cc(NC(=O)Nc3ccccc3F)ccc2OC[C@@H](C)N(Cc2ccccc2C(=O)O)C[C@@H]1C	none (no result: EBV LMP1 NFkB, TRPM1 prom inh)
O=C(Nc1ccc(N2CCN(Cc3ccccc3F)CC2)cc1)c1ccccc1[N+](=O)[O-]	none
C[C@H](CO)N1C[C@H](C)[C@@H](CN(C)C(=O)Nc2ccc(C(F)(F)F)cc2)Oc2c(NC(=O)Nc3ccccc3)cccc2C1=O	EWS-Fli inh 63.7!
Fc1ccc(NC(=S)NNc2ncc(C(F)(F)F)cc2Cl)c(F)c1	PAX8 reporter 85, EBV LMP1 NFkB 45, TRPM1 prom inh inconclusive
O=C1/C(=C/c2ccncc2)Cc2ccccc21	none
CCCn1c(/C=N/Nc2nc3ccccc3[nH]2)nc2ccccc21	EBV LMP1 NFkB 47.3 (no result: PGC1a acetyl inh)
CCn1c([N+](=O)[O-])nc2c1c(=O)[nH]c(=O)n2C	PAX8 reporter 69, LGR2 inh inconclusive (no result: PGC1a acetyl inh)
CCCNC(=O)[C@@]1(c2ccc([N+](=O)[O-])cc2)CC(=O)N(CC23CC4CC(CC(C4)C2)C3)[C@@H]1c1ccc(CO)cc1I	PAX8 reporter 105 (no result: LGR2 inh, EBV LMP1 NFkB, TRPM1 prom inh)
C/C=C/c1cnc2c(c1)C(=O)N([C@H](C)CO)C[C@@H](C)[C@@H](CN(C)C(=O)Nc1ccc(OC)cc1)O2	none (no result: PAX8 reporter, EBV LMP1 NFkB, TRPM1 prom inh)
COc1ccc(CN(C(=O)c2nsc(Cl)c2Cl)C(C(=O)NC2CCCC2)c2ccc(C)cc2)cc1 (configuration not stated)	EBV LMP1 NFkB 54 (no result: PGC1a acetyl inh)
COc1cc(C2Nc3ccc4ccccc4c3C3=C2C(=O)CC(C)(C)C3)ccc1OCC(=O)O (configuration not stated)	none
CC1C/C(=C/c2ccncc2)C(=O)/C(=C/c2ccncc2)C1 (configuration not stated)	PAX8 reporter 85.3, LGR2 inh 103.1, EBV LMP1 NFkB 92.1, TRPM1 prom inh 106.2, EWS-Fli inh 78.0
O=C(Cc1cccs1)N/N=C/C=C/c1ccccc1	PAX8 reporter 107
Oc1ccc(C[C@H]2CNC(=S)N2CC2CCCN2C[C@H](Cc2ccc(O)cc2)N2C[C@H](Cc3ccccc3)N(CC3CCCCCC3)C2=S)cc1 (some centres not stated)	PAX8 reporter 90
Cc1nn(Cc2c(Cl)cccc2Cl)c(C)c1NC(=O)c1cn(-c2ccccc2)nc1-c1ccccc1	TRPM1 prom inh 87 (no result: PAX8 reporter, LGR2 inh, EWS-Fli inh)
CN1c2ccc(-c3ccccc3)cc2[C@@H]2[C@@H](CCN2C(=O)NC2CCCCC2)[C@@H]1CO	PAX8 reporter 81 (no result: EBV LMP1 NFkB, TRPM1 prom inh)
CC[C@@H](C)[C@H](C(CC(=O)N1CCCC1[C@@H](OC)[C@H](C)C(=O)N[C@H](Cc1ccccc1)c1nccs1)OC)N(C)C(=O)[C@H](NC(=O)[C@@H](C(C)C)N(C)C)C(C)C (some centres not stated)	PAX8 reporter 82
C[C@@H]1CCCCO[C@@H](CN(C)Cc2ccncc2)[C@@H](C)CN([C@H](C)CO)C(=O)c2cc(NC(=O)NC3CCCCC3)ccc2O1	none (no result: EBV LMP1 NFkB, TRPM1 prom inh)
CCCC[C@H](CN[C@@H](CNC)[C@H](C)CC)NCCC12CCC(CC1)C2	TRPM1 prom inh 94, EWS-Fli inh 57
C[C@H](CO)N1C[C@H](C)[C@H](CN(C)Cc2cncnc2)Oc2ncc(-c3ccc(C#N)cc3)cc2C1=O	none (no result: PAX8 reporter, EBV LMP1 NFkB, TRPM1 prom inh)
COc1ccc(-n2nc3c(N4CCC(C(=O)NCc5ccccc5C)CC4)nnc(C)c3c2C)cc1	TRPM1 prom inh 85 (no result: PAX8 reporter, LGR2 inh, EWS-Fli inh)
COc1cccc2cc(C(=O)N3CC(C)OC(C)C3)c(=O)oc12 (configuration not stated)	none (no result: PGC1a acetyl inh)
O=C(C[C@H]1CC[C@@H]2[C@H](COC[C@H](O)CN2C(=O)c2ccncc2)O1)NC1Cc2ccccc2C1	none (no result: EBV LMP1 NFkB, TRPM1 prom inh)
CC(NCC(O)COc1ccc2ccccc2c1)c1ccccc1 (configuration not stated)	none (no result: PGC1a acetyl inh)
O=C(O)CSc1ncnc2scc(-c3ccc(Br)cc3)c12	none
O=C1NC(c2cccc3ccccc23)Nc2ccc(Cl)cc21 (configuration not stated)	PAX8 reporter 71
C[C@H](O)C#Cc1ccc2c(c1)O[C@H](CN(C)Cc1ccc(-c3ccccc3)cc1)[C@H](C)CN([C@H](C)CO)S2(=O)=O	none (no result: EBV LMP1 NFkB, TRPM1 prom inh)
CN(C)C(=O)CSc1ncnc2scc(-c3ccccc3)c12	none
C[C@@H]1CN([C@H](C)CO)C(=O)c2cc(-c3ccccc3)cnc2O[C@H]1CN(C)C(=O)c1ccccn1	none (no result: PAX8 reporter, EBV LMP1 NFkB, TRPM1 prom inh)
C[C@@H]1CN([C@H](C)CO)C(=O)c2cc(NC(=O)c3ccncc3)ccc2O[C@@H](C)CCCCO[C@@H]1CN(C)Cc1ccc(C(=O)O)cc1	none (no result: EBV LMP1 NFkB, TRPM1 prom inh)
O=C(N/N=C/c1cc([N+](=O)[O-])ccc1Cl)c1cnccn1	EWS-Fli inh 57
Oc1ccc(C[C@H]2CNC(=S)N2CC2CCCN2C[C@H](Cc2ccc(O)cc2)N2C[C@H](Cc3ccc(O)cc3)N(CC3CCCCCC3)C2=S)cc1 (some centres not stated)	PAX8 reporter 99, TRPM1 prom inh 72
CCCCN(C(=O)c1cc(-c2ccc(F)cc2)nc2ccccc12)c1c(N)n(CCCC)c(=O)[nH]c1=O	TRPM1 prom inh 69
Cc1cccc(CSC(Nc2ccc(F)cc2)=C(C#N)C#N)c1	LGR2 inh inconclusive (no result: EWS-Fli inh, PGC1a acetyl inh)
c1ccc(-c2nc3ccccc3[nH]2)cc1	none
COc1cc(OC)cc(C(=O)NCC(=O)OCC(=O)c2cc(C)n(Cc3ccco3)c2C)c1	PAX8 reporter 92 (no result: PGC1a acetyl inh)
Oc1cccc(Nc2c3ccccc3nc3ccccc23)c1	none (no result: PGC1a acetyl inh)
Cn1c(=O)[nH]c(=O)c2c1nc(CN1CCOCC1)n2CCc1ccccc1	none (no result: PAX8 reporter, LGR2 inh, EWS-Fli inh)
Cc1cc(=O)oc2cc(Oc3ncccn3)ccc12	EBV LMP1 NFkB 44.9 (no result: LGR2 inh, EWS-Fli inh, PGC1a acetyl inh)
N#CC1=C(N)N2C(=C(C#N)C1c1ccc(Br)cc1)Nc1ccccc12 (configuration not stated)	PAX8 reporter 98 (no result: EBV LMP1 NFkB, TRPM1 prom inh, PGC1a acetyl inh)
COc1ccc(S(=O)(=O)N2CCN(CC(=O)Nc3cc(OC)cc(OC)c3)CC2)cc1	EBV LMP1 NFkB 79 (no result: PAX8 reporter, EWS-Fli inh)
C[C@@H]1CN([C@@H](C)CO)C(=O)c2cc(NC(=O)CCC(F)(F)F)ccc2O[C@H]1CN(C)S(=O)(=O)c1cn(C)cn1	none (no result: PAX8 reporter, EBV LMP1 NFkB, TRPM1 prom inh)
CCCc1cn(CC[C@@H]2CC[C@@H](NC(=O)C3CCC3)[C@@H](CO)O2)nn1	none (no result: EBV LMP1 NFkB, TRPM1 prom inh)
COc1ccccc1C#Cc1ccc2c(c1)O[C@H](CN(C)Cc1ccncc1)[C@@H](C)CN([C@@H](C)CO)S2(=O)=O	PAX8 reporter 93 (no result: EBV LMP1 NFkB, TRPM1 prom inh)
O=C(Nc1cc(S(=O)(=O)N2CCOCC2)ccc1N1CCOCC1)c1ccc([N+](=O)[O-])s1	TRPM1 prom inh 83
